The text below walks through data of PubChem BioAssay (NCI).

What all share (assay): NCI-60 one-dose screen, 48 h (100 = growth as untreated, 0 = no growth, -100 = all killed)
Common to all, as to conditions: 10 µM unless noted

In test [1] the test system is NCI-H23 lung.
Test [2] has as its system NCI-H226 lung.
Test [3] concerns NCI-H322M lung.
For test [4], the system named is HOP-62 NSCLC.
Test [5] relates to NCI-H460 lung.
The test system of test [6] is HOP-92 NSCLC.
For test [7], the system named is NCI-H522 lung.
For test [8], the system named is A549/ATCC NSCLC.
Test [9] concerns 786-0 renal.
For test [10], the system named is COLO 205 colon.
For test [11], the system named is DU-145 prostate.
For test [12], the system named is K-562 leukemia.
Test [13] relates to MALME-3M melanoma.
Test [14] relates to MDA-MB-231 breast.
In test [15] the test system is RXF 393 renal.
Test [16] relates to SF-268 CNS.
In test [17] the test system is SF-295 CNS.
The subject of test [18] is SF-539 CNS.
Test [19] relates to UACC-257 melanoma.
In test [20] the test system is M14 melanoma.

Compounds without any hit were thinned out: in the full panel of roughly 83,000, 20% have a hit.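 Step 1: grow cells in 96-well plates. Step 2: add test compound at a single concentration. Step 3: incubate 48 h. Step 4: record percent growth.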 Unmarked numbers belong to inactive results. The source made the active and inactive calls. How the source made its calls: active means growth percent below 10; inactive means the rest.

On to `CCOC(=O)N1CCc2c(sc3nc4nc[nH]n4c(=O)c23)C1`, for which the growth in [1] is 95%; in test [2], 82.4%; in test [3] it was 109%; in test [4], 86.6%; in [5] it was 109%; in test [6], 93.8%. Further, the growth in test [7] was 85.2%; in [8], 100%; in [9] it was 99.6%; in test [10] it was 102%; in [11] it was 107%; in test [12], 105%. Moreover, the growth in [13] was 102%; in [14], 99.9%; in test [15], 104%; in [16], 99.7%; in test [17], 103%; in [18], 94.6%. The growth in test [19] is 109%.
On to `CC(Oc1ccc(C(=O)NS(=O)(=O)C(C)(C)C)cc1C(F)(F)F)c1ccc(Oc2ccccc2)cn1` (stereo unspecified), for which the growth in test [1] was 83.8%; in [2] it was 81.5%; in test [3] it was 88.3%; in test [4], 78.2%; in test [5] it was 96.9%; in test [6], 73.1%. In addition, the growth in test [7] was 17.2%; in test [8] it was 94.5%; in test [9], 77.7%; in test [10] it was 77.1%; in test [11], 97%; in test [12], 34.7%. In addition, the growth is 59.4% in test [13]; 81% in test [14]; 65.8% in test [15]; 67.8% in [16]; 55.9% in test [17]; 76% in test [18]. In addition, the growth in test [19] is 78.9%; in test [20], 57.3%.
As for `Cc1ccc(-c2csc(/N=C3\C(=O)Nc4ccccc43)n2)cc1`, the growth in [1] was 23.5%; in test [2], 62.1%; in test [3] it was 47.1%; in test [4] it was 25.3%; in [5], 8.52% (active); in test [6] it was -16.1% (active). Also, the growth in test [7] is -57.6% (active); in [8], 23%; in [9], 14.7%; in test [10], -15.6% (active); in test [11], 42.2%; in test [12], 1.43% (active). The growth was -3.69% (active) in test [13]; 11.2% in [14]; -4.86% (active) in test [15]; 33% in test [16]; 13.9% in test [17]; 20.3% in test [18]. The growth in test [19] is 11.9%; in test [20] it was 13.4%.
For the compound `CCOc1cc(CNc2ccc(N3CCOCC3)c(C(=O)O)c2)ccc1OC`, the growth in [1] is 100%; in test [2], 93.4%; in [3], 94.8%; in test [4] it was 103%; in [5] it was 102%; in [6], 110%. Further, the growth was 99.3% in test [7]; 93% in test [8]; 112% in test [9]; 104% in test [10]; 101% in test [11]; 101% in [12]. The growth is 105% in test [13]; 92.3% in test [14]; 99.3% in test [15]; 97.8% in test [16]; 104% in test [17]; 104% in [18]. Besides, the growth in test [19] is 93.9%.
As for `CCCCN(CCCC)CCc1c(C)cc(C)c(CCN(CCCC)CCCC)c1O`, the growth in [1] is 4.18% (active); in test [2] it was 26.8%; in test [3], 35.5%; in test [4], 62.4%; in test [5], 7.59% (active); in [6], -11.3% (active). In addition, the growth in test [7] is -6.82% (active); in [8] it was 41.5%; in test [9] it was 41.1%; in test [10], 20%; in test [11] it was 52.9%; in [12] it was 21.2%. Moreover, the growth in test [13] is -15.9% (active); in test [14] it was 48.3%; in test [15], 40.1%; in test [16] it was 49.5%; in test [17], 31.3%; in test [18], 67.6%. In addition, the growth in [19] is 7.47% (active); in [20], 38.8%.
`O=C(NNc1nc(Cl)nc(N2CCN(C(c3ccccc3)c3ccccc3)CC2)n1)c1ccccc1`: the growth in test [1] is -9.53% (active); in test [2] it was 48%; in [3], 32%; in test [4], 47.6%; in [5] it was 86.3%; in test [6], 52.2%. Further, the growth in test [7] is -68.3% (active); in test [8] it was 98.7%; in test [9], 70.5%; in test [10] it was 24.1%; in [11], 46.6%; in [12], -38.8% (active). Also, the growth in test [13] is -14.4% (active); in test [14], -54.3% (active); in test [15] it was -47.1% (active); in [16], 63.1%; in test [17], 92.3%; in [18] it was -33% (active). For the same compound, in [19], the growth was -1.56% (active).
Consider `CCc1c(Nc2ccc(C)cc2)[nH]c(N)nc1=S`, for which the growth is 97% in [1]; 95.3% in test [2]; 106% in test [3]; 98.1% in test [4]; 106% in [5]; 108% in test [6]. Moreover, the growth in test [7] is 96.9%; in [8], 101%; in test [9], 104%; in [10], 109%; in [11] it was 104%; in test [12], 115%. Besides, the growth in test [13] was 103%; in test [14], 98.8%; in test [15] it was 113%; in [16], 103%; in test [17], 96.2%; in test [18] it was 103%. The growth in test [19] is 104%.
As to `CN(C)CCCn1c2c(c3ccc(-c4ccn[nH]4)cc3c1=O)C(=O)c1ccccc1-2`, the growth was 21.6% in test [1]; 6.87% (active) in test [2]; 81.9% in [3]; 5.59% (active) in test [4]; 1.55% (active) in [5]; 34.1% in test [6]. Also, the growth in test [7] is 25.9%; in test [8], 0.619% (active); in test [9] it was 2.46% (active); in [10], 43%; in test [11], 4.84% (active); in test [12], 24.5%. The growth is 39.7% in [13]; 71.1% in test [14]; 68.3% in [15]; 44.6% in test [16]; 1.34% (active) in [17]; 46.4% in test [18]. Moreover, the growth in test [19] is 70.3%; in test [20] it was 48%.
